{"source": "PubChem BioAssay AID434990", "about": "(Southern Research Specialized Biocontainment Screening …, 2010)", "note": "Calls of active or inactive are those of the source.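 The calls were made as follows: active = inhibition above 40% at one or more tested concentrations in the dose response counterscreen; inactive = inhibition below 40% at every dose tested.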", "data": [{"test": "general Salmonella growth or reporter suppression – synthesized compounds, round 3, counter-screen for PhoP regulon inhibitor project, SAR follow-up (AID 434990)", "conditions": "S. Typhimurium counter-screen GFP reporter fluorescence, 4 h; series mostly up to 150 µM; inhibition: at the top concentration", "values": [{"smiles": "Cc1ccccc1CNC(=S)Nc1ccncc1", "inhibition": "-2.17% (inactive)"}, {"smiles": "O=C(Nc1cccc(I)c1)N1CCCN(Cc2ccccc2F)C1", "inhibition": "18.6% (inactive)"}, {"smiles": "O=C(Nc1cccc(C(F)(F)F)c1)N1CCCN(Cc2ccccc2F)C1", "inhibition": "13.3% (inactive)"}, {"smiles": "Cc1ccc(NC(=O)N2CCCN(Cc3ccccc3F)C2)cc1", "inhibition": "-1.1% (inactive)"}, {"smiles": "O=C(Nc1ccc(Cl)cc1)N1CCCN(Cc2ccc(Br)cc2)C1", "inhibition": "1.9% (inactive)"}, {"smiles": "O=C(Nc1ccc(I)cc1)N1CCCN(Cc2ccccc2F)C1", "inhibition": "9.87% (inactive)"}, {"smiles": "O=C1C2=C(Nc3ccccc3SC2c2cccc(I)c2)c2ccccc21", "note": "(centres undefined)", "inhibition": "-79.9% (inactive)"}, {"smiles": "O=C(Nc1ccc(Cl)cc1)N1CCCN(Cc2ccccc2Br)C1", "inhibition": "0.23% (inactive)"}, {"smiles": "N#Cc1ccc(NC(=S)NCc2ccc(Cl)cc2)cc1", "inhibition": "-11.5% (inactive)"}, {"smiles": "O=C(Nc1cccc(F)c1)N1CCCN(Cc2ccccc2F)C1", "inhibition": "14% (inactive)"}, {"smiles": "S=C(NCCc1ccc(Cl)cc1)Nc1ccncc1", "inhibition": "-5.69% (inactive)"}, {"smiles": "COc1ccccc1CNC(=S)Nc1ccncc1", "inhibition": "-1.11% (inactive)"}, {"smiles": "Cc1cccc(NC(=O)N2CCCN(Cc3ccccc3F)C2)c1", "inhibition": "12.2% (inactive)"}, {"smiles": "N#Cc1ccccc1NC(=S)NCc1ccc(Cl)cc1", "inhibition": "-2.55% (inactive)"}]}]}
